# From PubChem BioAssay (NCI)
# Values joined by “and” are separate entries in the source; they are usually repeats but may differ in a detail not shown here. Identical values can stand only once. The panel holds about 83,000 compounds, 20% with a hit somewhere; the sample as a whole holds those more often.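 48-hour exposure, single concentration, 96-well plates; percent growth endpoint where 0 means no net growth. Active: below 10.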 Active and inactive are the calls of the source.
# Tested on: HL-60(TB) leukemia
# Assay: NCI-60 one-dose screen, 48 h (100 = growth as untreated, 0 = no growth, -100 = all killed)
# Settings: 10 µM unless noted
row,SMILES,growth
1,O=C(CN1CCCCC1)Sc1nnc2sc3ccccc3n12,98.6% (inactive)
2,Cc1ccccc1CNc1ccc(N2CCOCC2)cc1,102% (inactive)
3,CC1=NC2=CC=CC3=NC(C(Cl)(Cl)Cl)=NC(=N1)N23,25.2% (inactive)
4,O=C1NC(=C(Cl)Cl)/C(=N/S(=O)(=O)N2CCC(C3(C(F)(F)F)N=N3)CC2)N1,77% (inactive)
5,O=S(=O)(O)C1(O)CCCCC1,87.6% (inactive)
6,Cc1cc2c(C(C)C)c(O)c(O)c(C=NCCCCCCC(=O)O)c2c(O)c1-c1c(C)cc2c(C(C)C)c(O)c(O)c(C=NCCCCCCC(=O)O)c2c1O,28.9% (inactive)
7,COc1cc2c(cc1OCCCCC(=O)Nc1ccc(-c3nc4ccccc4s3)cc1)N=C[C@@H]1CCCN1C2=O,-47.2% (active)
8,CCCCCCC(O)(c1ccc(F)cc1)C(CN1CCOCC1)c1ccccc1 (stereo unspecified),30.8% (inactive)
9,O=C(Cn1ccc2ccccc21)Nc1ccc(-c2nc3ccccc3s2)cc1,99.9% (inactive)
10,O=C(O)C1C2C=CC(C2)C1C(=O)O (stereo unspecified),25.8% (inactive) and 104% (inactive)
11,O=C(/C=C/c1cn(-c2ccccc2)nc1-c1ccc([N+](=O)[O-])cc1)c1ccc(Cl)cc1,69.1% (inactive)
12,CN1C(=O)C(N=Nc2ccc([N+](=O)[O-])cc2)SC1=S (stereo unspecified),-4.43% (active) and -10.4% (active)
13,COc1ccc(-c2nocc2-c2cccs2)cc1,115% (inactive)
14,NC(=O)c1cc2c3ccccc3ccn2c1-c1ccccc1,-3.94% (active)
15,COc1cc(C2CC(c3ccccc3)=NN2C=O)ccc1Oc1ccnc2cc(Cl)ccc12 (stereo unspecified),33.5% (inactive)
16,CN1CCN(C2CCN(C(=O)Nc3cc(Oc4ccc(NC(=O)C5(C(=O)Nc6ccc(F)cc6)CC5)c(F)c4)ccn3)CC2)CC1,-44.7% (active) and 121% (inactive)
17,Fc1ccc(-c2cn3c(nc4ccccc43)c(-c3ccccc3)n2)cc1,99.8% (inactive)
18,CC(=O)C1=C(O)C=C2Oc3c(C(=O)/C=C/c4c(Cl)cccc4Cl)c(O)c(C)c(O)c3[C@]2(C)C1=O,-39.3% (active)

row,SMILES,growth
1,CCCCCCOc1ccc(/C=N/Nc2cc(C)nc3ccc(Br)cc23)cc1,-13.7% (active)
2,O=C(N/N=C/c1ccccc1)N/N=C/c1ccccc1,95.3% (inactive) and 98.4% (inactive)
3,COc1cc2oc(-c3ccc(O)cc3)cc(=O)c2c(O)c1I,99% (inactive)
4,COC(=O)C1(O)NC(=C(C#N)C#N)C(C#N)=C1C(=O)c1ccc(OC)c(OC)c1 (stereo unspecified),79% (inactive)
5,COc1ccc(-c2nsc3c2NC(=O)CC3c2ccc(F)cc2)cc1 (stereo unspecified),7.88% (active)
6,CCOc1ccc(S(=O)(=O)c2ccc(C)cc2)c2c1no[n+]2[O-],85.7% (inactive)
7,N#Cc1ccc(OC(=O)Nc2cc(Cl)cc(Cl)c2)cc1,-0.568% [100 µM] (active)
8,C=CCn1c(SCC(=O)Nc2ccc(C(=O)/C=C/c3cc(OC)c(OC)c(OC)c3)cc2)nnc1-c1ccccc1,71.8% (inactive)
9,Cc1cc2c(c(=O)o1)C(c1ccc(OC(=O)N3CCOCC3)cc1)C(C#N)=C(N)O2 (stereo unspecified),104% (inactive)
10,CCCCN(CCCC)CCCO,95.5% (inactive)
11,CCOC(=O)Nc1ccc(-c2nc(-c3cccc(OC)c3)c(-c3ccnc(Br)c3)[nH]2)cc1,-18.7% (active)
12,CC1(C)[C@@H](OC(=O)CCC(=O)O)CC[C@]2(C)[C@H]3C(=O)C=C4[C@@H]5C[C@@](C)(C(=O)O)CC[C@]5(C)CC[C@@]4(C)[C@]3(C)CC[C@@H]12,84.9% (inactive) and -56.3% (active)
13,COc1ccc2c(c1)C(=O)/C(=C/c1cccc(OCC(=O)c3ccccc3)c1)O2,-80.5% (active)
14,COc1ccc(Nc2ncccc2C(=O)NCc2cn(Cc3cccc(Oc4ccccc4)c3)nn2)cc1,32.1% (inactive)
15,CCCCCCCCCCCC(=O)C(CCCCCCCCCC)C(=O)Nc1ccccc1 (stereo unspecified),101% (inactive)
16,COc1ccc(C2c3cccn3-c3ccccc3N2C(C)=O)cc1 (stereo unspecified),-49.9% (active)
17,CCn1nc(-c2ccccn2)c2cccnc2c1=S,37.4% (inactive)
18,Fc1c[c-]c(-c2ccccn2)c(F)c1.Fc1c[c-]c(-c2ccccn2)c(F)c1.[Cl][Pt+].[Cl][Pt+].c1ccc([PH+](C[PH+](c2ccccc2)c2ccccc2)c2ccccc2)cc1,6.62% (active)
